Screens from PubChem.
DT40 TDP1 no CPT = qHTS for Inhibitors of human tyrosyl-DNA phosphodiesterase 1 (TDP1): qHTS in cells in absence of CPT | Potency, µM (series often up to 46.2 µM), for inactives: at the top dose activity change, negative = growth inhibition, actives largely listed as inhibitors | actives 15% (n = 420,000) | DT40 Tdp1-/- hTDP1 cells, no CPT, ATP luminescence, 48 h; note: nearly all actives have a fitted effect of over 55% in size
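No-CPT arm: Tdp1-/-;hTDP1 DT40 cells (400/well) plus compounds, incubated ≥48 hr at 37 °C. Readout CellTiter-Glo luminescence.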
12-LOX inh = inhibitors of human 12S-lipoxygenase ALOX12. actives 1.1% (n = 580,000). Potency, µM (doses to about 108 µM), for inactives: at the top dose activity change, negative = inhibition, hits mostly inhibitors. purified 12hLO, xylenol orange hydroperoxide absorbance. P18054. AID 1671190
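Hydroperoxide product was detected by ferrous iron/xylenol orange as the 573 to 405 nm absorbance ratio. Arachidonic acid at 40 uM (final) was turned over for 30 min at room temperature by 150 nM human 12hLO, pH 7.0 Hepes buffer, after 15 min compound preincubation.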
ELG1 repair inh = blocks ELG1-dependent DNA repair in HEK293T cells. HEK293T ELG1-luciferase reporter, luminescence, 16 h; DNA damage induced by 5-fluorouridine. Potency, µM (series often up to 46.1 µM), without a hit: at the top dose activity change, negative = inhibition, hits mostly inhibitors. actives 2.3% (n = 330,000). AID 504467; note: nearly all actives have a fitted effect of over 55% in size
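Reporter activity after DNA damage by 5-fluorouridine is monitored. Compound-treated cells incubate 16 hr at 37 °C, then ONE-Glo is added for 30 min before luminescence reading.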
RORgamma inh = inhibitors of mouse ROR gamma transcriptional activity | AID 2551 | Drosophila S2 Gal4-RORgamma UAS-luciferase reporter, 20 h | actives 5.4% (n = 310,000) | Potency, µM (series often up to 53.6 µM), for inactives: at the top dose activity change, negative = inhibition, actives largely listed as inhibitors; note: nearly all actives have a fitted effect of over 60% in size
Target sequence (P51450 whole entry, looked up, the tested form may be a part): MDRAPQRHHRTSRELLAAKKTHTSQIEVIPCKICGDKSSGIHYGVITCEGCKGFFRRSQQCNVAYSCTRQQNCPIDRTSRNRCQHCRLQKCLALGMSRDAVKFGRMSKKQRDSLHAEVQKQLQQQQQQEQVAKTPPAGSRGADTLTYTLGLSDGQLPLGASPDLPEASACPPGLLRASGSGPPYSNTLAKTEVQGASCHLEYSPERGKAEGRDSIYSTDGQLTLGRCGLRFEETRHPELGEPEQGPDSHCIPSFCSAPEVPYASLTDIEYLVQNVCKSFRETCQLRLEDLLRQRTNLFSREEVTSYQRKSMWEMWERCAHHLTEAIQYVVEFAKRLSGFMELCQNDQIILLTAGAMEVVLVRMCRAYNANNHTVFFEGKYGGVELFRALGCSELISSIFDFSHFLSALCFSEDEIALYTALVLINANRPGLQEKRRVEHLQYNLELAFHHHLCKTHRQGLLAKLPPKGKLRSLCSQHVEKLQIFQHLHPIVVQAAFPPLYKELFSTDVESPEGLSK
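Stably transfected Drosophila Schneider cells are the test system, with ROR gamma fused to Gal4 and luciferase under UAS control; luminescence is read after 20 hr of 700 uM copper sulfate induction at ambient temperature.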
Gal4-VP16 FLuc = counter-screen for ROR gamma inhibitors: Gal4-VP16 reporter. Drosophila S2 Gal4-VP16 UAS-luciferase, luminescence, 20 h. Potency, µM (top dose mostly 53.6 µM), without a hit: top-dose activity, negative = inhibition, usual class: inhibitors. actives 3.5% (n = 310,000);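 note: Gal4-VP16 expression switched on by copper sulfate through the metallothionein promoter; nearly all actives have a fitted effect of over 50% in size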
DT40 TDP1 CPT = growth inhibition of DT40 Tdp1-/-;hTDP1 cells with camptothecin (screen for TDP1 inhibitors) | chicken DT40 Tdp1-/-;hTDP1 cells + 20 nM CPT, ATP luminescence, 48 h | actives 12% (n = 420,000) | Potency, µM (doses to about 46.2 µM), inactives show at the top dose activity change, negative = growth inhibition, actives largely listed as inhibitors; note: nearly all actives have a fitted effect of over 55% in size
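Cell growth measured by CellTiter-Glo luminescence after a minimum 48 h, 37 C compound exposure with 20 nM CPT in Tdp1-knockout DT40 cells stably expressing hTDP1, seeded 400/well; qHTS titration format.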
ELG1 FLuc counter = luciferase inhibition in cell-free luciferin readout for ELG1 hits; cell-free firefly luciferase luminescence counter-screen, ViewLux; actives 3% (n = 350); shares compounds with ELG1 repair inh; Potency, µM (highest dose often 46.1 µM), inactives show at the top dose activity change, negative = inhibition, actives largely listed as inhibitors
ELG1-Luc inh = inhibits ELG1-dependent DNA repair in HEK293T cells, confirmed; Potency, µM (doses to about 46.1 µM), for the others: at the highest dose activity change, negative = inhibition, actives largely listed as inhibitors; actives 68% (n = 670); HEK293T ELG1-luciferase levels, luminescence; cells co-treated with 5-fluorouridine; shares compounds with ELG1 repair inh; note: nearly all actives have a fitted effect of over 55% in size
ELG1 MMS Luc = confirmation of human ELG1 repair inhibitors, MMS stimulated. shares compounds with ELG1 repair inh. actives 53% (n = 670). Potency, µM (series often up to 46.1 µM), without a hit: top-dose activity change, negative = inhibition, usual class: inhibitors. HEK293T luciferase-tagged ELG1 level, MMS stimulated; note: nearly all actives have a fitted effect of over 60% in size
ELG1 5-FU = confirmation of ELG1 repair inhibitors: viability with 5FU; AID 624250; shares compounds with ELG1 repair inh; Potency, µM (highest dose often 46.1 µM), inactives show top-dose activity change, negative = viability loss, actives largely listed as cytotoxic; cell viability with 5-FU, ELG1-dependent repair; 670 tested, under 10 active;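 note: ELG1-luc HEK293T cells cotreated with 5-fluorouridine at 10 µM final; viability measured 16 h after compound addition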
ELG1 MMS viab = confirmation of ELG1 repair inhibitors: viability with MMS; shares compounds with ELG1 repair inh; Cell viability with MMS, ELG1-dependent DNA repair; Potency, µM (doses to about 46.1 µM), for inactives: at the highest dose activity change, negative = viability loss, actives largely listed as cytotoxic; actives 33% (n = 670);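 note: ELG1-luc HEK293T cells co-treated with 10 µM MMS; viability read 16 h after compound addition; nearly all actives have a fitted effect of over 60% in size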
Cell viab unstim = unstimulated viability counter-screen for ELG1 repair hits; shares compounds with ELG1 repair inh; cell viability counter-screen, unstimulated, luminescence; Potency, µM (top dose mostly 45.9 µM), inactives show at the highest dose activity change, negative = loss of viability, hits mostly cytotoxic; actives 8% (n = 900); AID 624252;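 note: compound exposure lasted 16 hours before reading; nearly all actives have a fitted effect of over 55% in size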
FLuc enzyme = firefly luciferase inhibition counter-screen; shares compounds with ELG1 repair inh; purified firefly luciferase, luminescence counter-screen; Potency, µM (series often up to 57.5 µM), inactives show at the highest dose activity, negative = inhibition, actives largely listed as inhibitors; actives 10% (n = 350); AID 624253
Starred values were filed as active, the others as inactive; ? = inconclusive; nt = not tested or not shown; [ ] = dose if it differs, or a comment. The list is not random: actives were taken first. Their share in the collection is about 15%. Calls come from the whole dose curve; as a rule, active = well fitted curve in the direction sought with a large enough effect; inconclusive = small, poorly fitted or top-dose-only effect, or another doubt; inactive = no such curve, though single readings can be large; an effect the other way counts as inactive or inconclusive. % is set by controls: 0 for no effect and ±100 for the full control effect; potency is the fitted concentration of half-maximal effect.

SMILES	DT40 TDP1 no CPT	12-LOX inh	ELG1 repair inh	RORgamma inh	Gal4-VP16 FLuc	DT40 TDP1 CPT	ELG1-Luc inh	ELG1 MMS Luc	ELG1 5-FU	ELG1 MMS viab	Cell viab unstim	others
COC(=O)N1CCCCC1c1cc(C(=O)NCc2ccc(F)cc2)no1 (stereo not drawn)	-9%	?	nt	nt	nt	-6%	nt	nt	nt	nt	nt
COc1ccc(CCNC(=O)CCc2ccc(S(=O)(=O)NCC(C)C)cc2)cc1OC	-4%	-5%	-27%	34%	5%	-9%	nt	nt	nt	nt	nt
C=C1C(=O)OC2C=C(C)CCC=C(C)CCC12 (stereo not drawn)	nt	-21%[57.4 µM]	nt	?	?	nt	nt	nt	nt	nt	nt
COc1cc2ncnc(Nc3cccc(Cl)c3)c2cc1OC	13µM*	0%[57.4 µM]	nt	29%	-12%	18µM*	6.3µM*	7.1µM*	25µM*	18µM*	18µM*
CCOC(CNC(=O)c1ccc(CNS(=O)(=O)c2ccc(F)cc2)cc1)OCC	nt	7%	nt	nt	nt	nt	nt	nt	nt	nt	nt
O=C(Nc1nc2c(s1)CCCC2)C1COc2ccccc2O1 (stereo not drawn)	?	-24%	?	?	?	?	nt	nt	nt	nt	nt
CCCNc1c(NC(=O)c2c(F)cccc2F)c(=O)oc2ccccc12	nt	-5%	nt	nt	nt	nt	nt	nt	nt	nt	nt
COc1cccc(/C=C/c2nc3ccccc3o2)c1OC(C)C	nt	46%	nt	nt	nt	nt	nt	nt	nt	nt	nt
CCCCC(=O)NC1CCN(c2cnn(Cc3ccccc3)c(=O)c2)CC1	nt	20%	nt	nt	nt	nt	nt	nt	nt	nt	nt
NC(=O)c1ccc(COC(=O)c2ccccc2-c2ccccc2)cc1	nt	-32%	nt	nt	nt	nt	nt	nt	nt	nt	nt
CCOc1ccc(CC(=O)Nc2ccc(NC(=O)c3ccco3)cc2)cc1OCC	-6%	-6%	2.3µM*	6%	14%	?	?	0.063µM*	12%	0.07µM*	8%
CC(NC(=O)c1ccccc1NC(=O)CN1CCN(c2ccccc2O)CC1)c1ccccc1 (stereo not drawn)	?	0%	2.3µM*	nt	nt	?	5.6µM*	?	?	?	-18%
COc1cccc(/C=C/c2cnc3ccccc3n2)c1OC	20µM*	nt	nt	nt	nt	?	nt	nt	nt	nt	-16%	ELG1 FLuc counter=-23%;FLuc enzyme=0.33µM*
O=C(NCCc1c[nH]c2ccccc12)c1cc(F)ccc1F	nt	-22%	nt	nt	nt	nt	nt	nt	nt	nt	nt
CC(=O)c1ccc(NC(=O)c2cccc(NC(=O)c3ccccc3)c2)cc1	-23%	-6%	?	37%[1.91 µM]	10%	-11%	nt	nt	nt	nt	nt
Oc1[nH]c2ccccc2c1N=Nc1ncnc2c1oc1ccccc12	nt	3%	15%	6%	-2%	nt	nt	nt	nt	nt	nt
COc1cc2cc(C)c(SCC(=O)N3CCOCC3)nc2cc1OC	-15%	-1%	-29%	-38%	-1%	-22%	nt	nt	nt	nt	-10%	ELG1 FLuc counter=68%;FLuc enzyme=-8%
CCCCc1ccc(NC(=O)c2ccc(N(C)S(C)(=O)=O)cc2)cc1	-41%	-12%	1.5µM*	3%	-3%	-20%	?	0.44µM*	-10%	0.63µM*	?
CS[C@@H]1SC[C@H]2C(=O)N(C)C(C(C)C)C(=O)OC[C@@H](NC(=O)c3cnc4ccccc4n3)C(=O)N[C@@H](C)C(=O)N(C)[C@H]1C(=O)N(C)C(C(C)C)C(=O)OC[C@@H](NC(=O)c1cnc3ccccc3n1)C(=O)N[C@@H](C)C(=O)N2C (stereo partly drawn)	nt	nt	nt	0.04µM*	-1%	nt	0.14µM*	0.056µM*	17%	0.2µM*	-4%	ELG1 FLuc counter=?;FLuc enzyme=2%
CCc1c(C)nc2cc(-c3cc(OC)cc(OC)c3)nn2c1N1CCN(CCN2CCOCC2)CC1	16µM*	76%	2.6µM*	?	?	23µM*	4.4µM*	?	?	9%	-6%
COc1ccc2c(CN(C)CCOc3cc(C)cc(C)c3)cc(=O)oc2c1	nt	61%	nt	nt	nt	nt	nt	nt	nt	nt	nt
CCCCN(CC)c1nc(-c2ccccc2F)nc2ccccc12	?	-12%	nt	nt	nt	?	nt	nt	nt	nt	nt
CC(NC(=O)c1[nH]c2ccc(Cl)cc2c1Cl)C(N)=O (stereo not drawn)	nt	-29%	nt	nt	nt	nt	nt	nt	nt	nt	nt
Cn1cccc1C(=O)OCC(=O)Nc1ccc2c(c1)OCCO2	-28%	1%	?	nt	nt	1%	nt	nt	nt	nt	?	ELG1 FLuc counter=3%;FLuc enzyme=2.1µM*
CC(C)n1cnc2c(NCc3ccccc3)cc(N[C@H](C)CO)cc21	4.6µM*	nt	4.1µM*	nt	nt	2.3µM*	7.9µM*	0.44µM*	16µM*	0.71µM*	8.9µM*
CCc1cccc(NC(=O)C2CCCN(c3ncnc4c3nc3n4CCCCC3)C2)c1 (stereo not drawn)	?	-8%	18µM*	?	0%	?	14µM*	22µM*	1%	-6%	?	ELG1 FLuc counter=-8%;FLuc enzyme=-6%
